Drawing on PubChem BioAssay (NCI), this text covers growth for 9 compounds.

Common to all, as to assay: NCI-60 one-dose screen, 48 h (100 = growth as untreated, 0 = no growth, -100 = all killed)
Conditions in all cases: 10 µM

The subject of experiment [1] is SR leukemia.
For experiment [2], the system named is RPMI-8226 leukemia.
The test system of experiment [3] is OVCAR-8 ovarian.
Experiment [4] concerns OVCAR-5 ovarian.
The subject of experiment [5] is OVCAR-4 ovarian.
In experiment [6] the test system is SK-OV-3 ovarian.
The test system of experiment [7] is IGROV1 ovarian.
For experiment [8], the system named is OVCAR-3 ovarian.
The test system of experiment [9] is HS 578T breast.
Experiment [10] relates to NCI/ADR-RES ovarian.
For experiment [11], the system named is T-47D breast.
For experiment [12], the system named is BT-549 breast.
The subject of experiment [13] is MDA-MB-435 melanoma.
In experiment [14] the test system is SW-620 colon.
The subject of experiment [15] is MCF7 breast.
Experiment [16] has as its system HCT-116 colon.
Experiment [17] concerns HCC-2998 colon.
Experiment [18] relates to KM12 colon.

Compounds without any hit were thinned out: in the full panel of roughly 83,000, 20% have a hit.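 Assay: single dose, 48 h. Readout: percent growth (0 = no net growth; negative = cell death). Active: <10.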 A number with no mark means an inactive call. Activity calls are given as the source filed them.

`COc1ccc(-c2cc(/C=C3\C(=O)Nc4cc(Cl)ccc43)[nH]n2)cc1OC`: the growth is 21.9% in [1]; 79.8% in experiment [2]; 104% in [3]; 95.7% in experiment [4]; 85.6% in [5]; 78.2% in experiment [6]. Moreover, the growth in experiment [7] is 50.7%; in experiment [8], 53%; in experiment [9], 60.5%; in [10] it was 62.5%; in experiment [11], 96.5%; in experiment [12] it was 80.1%. The growth was 7.28% (active) in experiment [13]; 47.1% in experiment [14]; 32.2% in [15]; 50.9% in experiment [16]; 98.8% in [17]; 64.4% in experiment [18].

For `COc1cccc(-c2nnc(COc3ccc(-c4nc5ccccc5[nH]4)cc3OC)o2)c1`, the growth in [1] is 7.26% (active); in experiment [2], 51%; in [3], 67.3%; in [4], 119%; in experiment [5] it was 103%; in [6], 107%. Besides, the growth is 101% in [7]; 102% in experiment [8]; 102% in experiment [9]; 89% in [10]; 73.6% in experiment [11]; 81.7% in experiment [12]. The growth in experiment [13] was 94.9%; in [14], 110%; in experiment [15], 73.6%; in experiment [16], 73%; in [17] it was 105%; in experiment [18] it was 98%.

As to `CCCCC(CC#N)(CCC)CCC`, the growth in experiment [1] was 93.6%; in experiment [2], 100%; in [3], 104%; in experiment [4], 104%; in experiment [5], 93.2%; in experiment [6], 94.8%. Besides, the growth was 102% in [7]; 106% in experiment [8]; 113% in experiment [9]; 97.7% in experiment [10]; 100% in experiment [11]; 98.5% in experiment [12]. The growth in experiment [13] was 99.4%; in experiment [14], 108%; in experiment [15], 98.4%; in [16], 106%; in experiment [17] it was 96.3%; in experiment [18], 107%.

For the compound `COc1ccccc1CNCCCN1C(=O)c2ccc3c4c(ccc(c24)C1=O)C(=O)N(CCCNCCNCCCN)C3=O`, the growth in experiment [1] is 13.6%; in experiment [2], 60.8%; in experiment [3], 12.4%; in [4] it was 65.9%; in experiment [5] it was -94.8% (active); in experiment [6] it was 52.8%. Moreover, the growth in experiment [7] is 13.4%; in [8] it was -14% (active); in experiment [9], 54.6%; in [10], 96.7%; in [11], 17.9%; in [12], 69.4%. The growth was 10.4% in experiment [13]; 8.12% (active) in [14]; -39.1% (active) in experiment [15]; 1.05% (active) in experiment [16]; 14.7% in experiment [17]; 15.4% in experiment [18].

Regarding `Cn1c([N+](=O)[O-])cnc1C=C1C(=O)c2ccccc2C1=O`, the growth was 7.25% (active) in experiment [1]; 40.6% in experiment [2]; 7.11% (active) in experiment [3]; 61.3% in experiment [4]; 56.8% in [5]; 54% in experiment [6]. For the same compound, the growth is 13.8% in experiment [7]; 38.1% in experiment [8]; 26.4% in [9]; 44.5% in experiment [10]; 65.4% in [11]; 25% in experiment [12]. The growth was 11.8% in [13]; 29% in experiment [14]; 37.8% in [15]; 20.7% in [16]; 88.2% in [17]; 68.3% in [18].

As to `c1ccc(C2CCCCC2)c(OCCCCCN2CCNCC2)c1`, the growth was -32.9% (active) in experiment [1]; -14.6% (active) in experiment [2]; 83.2% in [3]; 93.8% in experiment [4]; 68.5% in experiment [5]; 94.9% in experiment [6]. The growth in experiment [7] was 56.7%; in experiment [8] it was 76.9%; in experiment [9], 76%; in experiment [10], 70%; in [11], 28%; in [12] it was 72.4%. Further, the growth was 47.2% in experiment [13]; 11.3% in experiment [14]; -34.4% (active) in experiment [15]; -7.58% (active) in experiment [16]; -68.8% (active) in [17]; 35.6% in [18].

`COc1ccc2oc(=O)cc(C(c3ccc[nH]3)c3ccc[nH]3)c2c1`: the growth in experiment [1] is 1.93% (active); in experiment [2], -3.8% (active); in experiment [3], -4.93% (active); in experiment [4], 34.8%; in experiment [5], 38.8%; in experiment [6] it was 7.19% (active). Further, the growth is 25.5% in [7]; -8.55% (active) in experiment [8]; 18.8% in experiment [9]; 7.99% (active) in experiment [10]; 22.5% in experiment [11]; -13.4% (active) in experiment [12]. Further, the growth in experiment [13] is -24.3% (active); in [14], 25.6%; in [15], 13.9%; in [16] it was -3.62% (active); in experiment [17], -5.71% (active); in experiment [18] it was 4.33% (active).

In the case of `COc1ccc(-c2[nH]ncc2/C=C/c2cc(C(F)(F)F)[nH]c(=O)n2)cc1`, the growth in [1] was 71.9%; in [2], 96.5%; in experiment [3], 102%; in experiment [4] it was 100%; in experiment [5] it was 93.6%; in experiment [6], 100%. In addition, the growth in experiment [7] is 93.1%; in [8], 95.1%; in experiment [9] it was 106%; in experiment [10], 105%; in experiment [11], 75.9%; in experiment [12] it was 80.4%. Also, the growth in experiment [13] is 97.8%; in [14], 98.4%; in [15] it was 91.2%; in experiment [16], 100%; in experiment [17], 103%; in experiment [18], 103%.

Consider `COC1OC2COC(c3ccccc3)OC2C(=O)C1NC(=O)c1ccccc1` (configuration not stated), for which the growth in experiment [1] is 122%; in experiment [2], 97.3%; in experiment [3], 101%; in experiment [4], 93.7%; in experiment [5], 103%; in experiment [6] it was 105%. For the same compound, the growth in experiment [7] was 114%; in experiment [8], 99.8%; in experiment [9] it was 96.6%; in [10], 103%; in experiment [11] it was 98.6%; in [12], 107%. Besides, the growth in experiment [13] is 96.4%; in experiment [14] it was 88.2%; in experiment [15] it was 99.6%; in [16] it was 99%; in experiment [17] it was 92.9%; in experiment [18] it was 96.7%.
